Experimental data taken from PubChem BioAssay (EPA / NIEHS).
Records with an inconclusive call do not appear. The source made the active and inactive calls. Rule for the calls, unless noted: active = hit-call score of the fitted dose curve at least 0.9, where 1 is the maximum; inactive = score below 0.9.

How the values were obtained:
[1] = target: Retinoic acid receptor RXR-alpha (Homo sapiens) (UniProt P19793); assay: ATG_RXRa_TRANS: Attagene TRANS-FACTORIAL HepG2 Assay for human Retinoid X Receptor alpha (RXRa) (AID 2283012; active = hit-call score of the fitted dose curve at least 0.9, where 1 is the maximum)
Retinoic acid receptor RXR-alpha (Homo sapiens), sequence (P19793 whole entry, looked up, the tested form may be a part): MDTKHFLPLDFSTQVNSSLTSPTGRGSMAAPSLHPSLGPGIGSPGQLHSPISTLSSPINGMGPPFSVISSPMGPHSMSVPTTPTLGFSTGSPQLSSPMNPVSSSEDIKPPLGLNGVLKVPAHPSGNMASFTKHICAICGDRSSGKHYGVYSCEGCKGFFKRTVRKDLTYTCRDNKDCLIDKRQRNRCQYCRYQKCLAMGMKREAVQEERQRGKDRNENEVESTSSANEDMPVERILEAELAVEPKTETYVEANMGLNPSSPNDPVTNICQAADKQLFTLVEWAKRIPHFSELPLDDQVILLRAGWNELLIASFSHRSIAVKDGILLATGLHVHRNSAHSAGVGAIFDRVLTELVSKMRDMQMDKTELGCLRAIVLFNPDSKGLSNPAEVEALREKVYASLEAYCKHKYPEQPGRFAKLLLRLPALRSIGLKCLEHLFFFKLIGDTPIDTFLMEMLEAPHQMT
Procedure, shortened: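 HepG2 cells transiently transfected with GAL4-UAS reporter units and chimeric RXRa-Gal4 protein, treated 24 h. Reporter mRNA measured by RT-PCR, fluorescent labelling, HpaI digestion and capillary electrophoresis. Induction fitted against DMSO.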

[2] = target: human Retinoid X Receptor beta (RXRb), RXRB (gene 6257) (UniProt P28702); assay: ATG_RXRb_TRANS: Attagene TRANS-FACTORIAL HepG2 Assay for human Retinoid X Receptor beta (RXRb) (AID 2283013; active = hit-call score of the fitted dose curve at least 0.9, where 1 is the maximum)
human Retinoid X Receptor beta (RXRb), RXRB (gene 6257), sequence (P28702 whole entry, looked up, the tested form may be a part): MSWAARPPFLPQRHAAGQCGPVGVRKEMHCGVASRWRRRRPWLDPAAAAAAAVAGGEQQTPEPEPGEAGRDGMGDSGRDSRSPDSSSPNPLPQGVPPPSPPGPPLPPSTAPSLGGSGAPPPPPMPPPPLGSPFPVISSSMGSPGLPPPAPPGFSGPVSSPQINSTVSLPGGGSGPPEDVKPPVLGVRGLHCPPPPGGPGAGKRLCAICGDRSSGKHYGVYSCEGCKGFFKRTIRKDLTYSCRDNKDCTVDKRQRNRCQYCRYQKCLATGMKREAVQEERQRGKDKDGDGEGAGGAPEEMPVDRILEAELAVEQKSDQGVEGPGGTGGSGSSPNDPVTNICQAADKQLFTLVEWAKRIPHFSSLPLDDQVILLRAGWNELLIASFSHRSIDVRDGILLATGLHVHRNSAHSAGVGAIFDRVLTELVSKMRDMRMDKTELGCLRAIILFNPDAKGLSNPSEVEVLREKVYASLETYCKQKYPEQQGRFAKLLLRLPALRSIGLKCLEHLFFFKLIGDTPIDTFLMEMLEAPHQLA
Procedure, shortened: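 HepG2 cells were transiently transfected with multiplexed GAL4-UAS reporters and a chimeric RXRb-Gal4 construct, then exposed for 24 h. Reporter mRNA was quantified by RT-PCR, FAM labeling, HpaI digestion and capillary electrophoresis; gain of signal was scored against DMSO.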

[3] = read-out: E-selectin (Homo sapiens) (UniProt P16581); assay: BSK_3C_Eselectin: BioMAP Diversity Plus: 3C Assay for Eselectin Biomarker Activity (AID 2283015); conditions: primary human endothelial cells (HUVEC); actives raise or lower the signal
Procedure, shortened: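 ELISA read-out of E-selectin on endothelial monolayers after 24 h chemical treatment. Human umbilical vein primary cells served as the system, with DMSO defining baseline activity for bidirectional fitting.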

[4] = read-out: Interleukin-1 alpha (IL1a), IL1A (gene 3552); assay: BSK_BE3C_IL1a: BioMAP Diversity Plus: BE3C Assay for Interleukin-1 alpha (IL1a) Biomarker Activity (AID 2283016); conditions: primary human bronchial epithelial cells; actives raise or lower the signal
Procedure, shortened: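 Human primary bronchial epithelial cells, 24 h chemical exposure; IL-1a quantified by ELISA, fitted bidirectionally against DMSO. Cytotoxicity assessed in parallel by SRB total-protein staining at the time of measurement.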

[5] = read-out: Monocyte Chemoattractant Protein-1 (MCP1), CCL2 (gene 6347); assay: BSK_3C_MCP1: BioMAP Diversity Plus: 3C Assay for Monocyte Chemoattractant Protein-1 (MCP1) Biomarker Activity (AID 2283017); conditions: primary human endothelial cells (HUVEC); actives raise or lower the signal
Procedure, shortened: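 ELISA read-out of MCP-1 from human umbilical vein endothelial cell cultures harvested 24 h post-dosing. Gain or loss of signal was fitted relative to DMSO.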

[6] = read-out: Monocyte Chemoattractant Protein-1 (MCP1), CCL2 (gene 6347); assay: BSK_4H_MCP1: BioMAP Diversity Plus: 4H Assay for Monocyte Chemoattractant Protein-1 (MCP1) Biomarker Activity (AID 2283018); conditions: primary human endothelial cells (HUVEC); actives raise or lower the signal
Procedure, shortened: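 Human umbilical vein endothelial cells (4H system) exposed to chemicals for 24 h in 96-well format. MCP-1 measured by ELISA; bidirectional fitting against DMSO, with SRB total-protein staining in parallel cultures for cytotoxicity.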

[7] = read-out: Human Leukocyte Antigen - DR isotype (HLADR), HLA-DRA (gene 3122); assay: BSK_3C_HLADR: BioMAP Diversity Plus: 3C Assay for Human Leukocyte Antigen - DR isotype (HLADR) Biomarker Activity (AID 2283019); conditions: primary human endothelial cells (HUVEC); actives raise or lower the signal
Procedure, shortened: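 ELISA readout of surface HLA-DR on human umbilical vein endothelium, taken 24 h after chemical treatment. Gain- and loss-of-signal were both fitted relative to DMSO.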

[8] = read-out: Interleukin-8 (IL8), CXCL8 (gene 3576); assay: BSK_3C_IL8: BioMAP Diversity Plus: 3C Assay for Interleukin-8 (IL8) Biomarker Activity (AID 2283020); conditions: primary human endothelial cells (HUVEC); actives raise or lower the signal
Procedure, shortened: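 Primary human umbilical vein endothelial cells were dosed for 24 h. IL-8 was quantified by ELISA and fitted bidirectionally against DMSO. Cytotoxicity was assessed in parallel cultures by SRB staining at 560 nm.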

[9] = read-out: Monokine induced gamma interferon (MIG), CXCL9 (gene 4283); assay: BSK_3C_MIG: BioMAP Diversity Plus: 3C Assay for Monokine induced gamma interferon (MIG) Biomarker Activity (AID 2283021); conditions: primary human endothelial cells (HUVEC); actives raise or lower the signal
Procedure, shortened: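 HUVEC primary endothelial cultures dosed with chemical; MIG quantified by ELISA at 24 h. Data fitted bidirectionally against DMSO control, with parallel SRB total-protein staining for cytotoxicity.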

[10] = target: human Thyroid Receptor alpha (THRa1), THRA (gene 7067) (UniProt P10827); assay: ATG_THRa1_TRANS: Attagene TRANS-FACTORIAL HepG2 Assay for human Thyroid Receptor alpha (THRa1) (AID 2283014; active = hit-call score of the fitted dose curve at least 0.9, where 1 is the maximum)
human Thyroid Receptor alpha (THRa1), THRA (gene 7067), sequence (P10827 whole entry, looked up, the tested form may be a part): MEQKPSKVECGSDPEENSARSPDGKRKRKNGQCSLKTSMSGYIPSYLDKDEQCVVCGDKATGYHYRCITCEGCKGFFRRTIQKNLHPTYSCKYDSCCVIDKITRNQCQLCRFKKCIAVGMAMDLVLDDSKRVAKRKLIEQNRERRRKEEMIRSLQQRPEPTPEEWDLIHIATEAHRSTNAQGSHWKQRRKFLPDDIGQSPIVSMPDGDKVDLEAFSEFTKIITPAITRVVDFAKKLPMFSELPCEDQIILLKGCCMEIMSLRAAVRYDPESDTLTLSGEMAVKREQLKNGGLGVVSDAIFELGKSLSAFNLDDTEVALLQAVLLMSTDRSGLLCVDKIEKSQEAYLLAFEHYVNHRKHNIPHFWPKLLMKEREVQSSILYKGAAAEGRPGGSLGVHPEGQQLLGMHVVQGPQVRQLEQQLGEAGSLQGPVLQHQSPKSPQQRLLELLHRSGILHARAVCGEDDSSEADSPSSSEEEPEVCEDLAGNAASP
Procedure, shortened: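 Reporter transcript induction, read by capillary electrophoresis of 6-FAM-labelled RT-PCR products, reflects activity of a transfected THRa1-Gal4 fusion in HepG2 liver cells. Cells were dosed for 24 h; activity was fitted in the positive direction against DMSO.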

Measured: AC50

E-selectin (Homo sapiens), sequence (P16581 whole entry, looked up): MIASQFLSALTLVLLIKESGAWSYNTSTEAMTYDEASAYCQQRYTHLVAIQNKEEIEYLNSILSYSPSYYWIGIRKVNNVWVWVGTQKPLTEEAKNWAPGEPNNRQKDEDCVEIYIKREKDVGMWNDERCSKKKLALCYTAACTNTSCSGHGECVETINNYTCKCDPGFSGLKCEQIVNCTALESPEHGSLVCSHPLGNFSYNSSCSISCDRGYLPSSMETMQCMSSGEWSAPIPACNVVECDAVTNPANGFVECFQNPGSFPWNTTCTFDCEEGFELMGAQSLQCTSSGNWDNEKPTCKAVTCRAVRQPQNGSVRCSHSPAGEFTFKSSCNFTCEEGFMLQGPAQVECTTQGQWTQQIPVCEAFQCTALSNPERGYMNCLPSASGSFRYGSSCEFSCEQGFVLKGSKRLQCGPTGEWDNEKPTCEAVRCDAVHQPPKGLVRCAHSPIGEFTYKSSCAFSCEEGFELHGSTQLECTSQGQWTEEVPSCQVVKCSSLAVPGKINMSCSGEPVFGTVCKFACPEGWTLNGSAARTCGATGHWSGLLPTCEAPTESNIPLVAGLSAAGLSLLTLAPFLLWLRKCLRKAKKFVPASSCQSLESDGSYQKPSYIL

O=C(O)CN(CC(=O)O)CC(=O)O
inactive: [1] | [2] | [3] | [4] | [5] | [6] | [7] | [8] | [9]

O=C1c2c(O)cccc2Cc2cccc(O)c21
inactive: [2] | [10] | [3] | [4] | [5] | [6] | [7] | [8] | [9]

NC=O
inactive: [2] | [10] | [3] | [4] | [5] | [6] | [7] | [8] | [9]

O=C1OC(c2ccc(O)cc2)(c2ccc(O)cc2)c2ccccc21
inactive: [1] | [10] | [3] | [8] | [9]
active: [4] 34.8 µM | [5] 14.1 µM | [6] 20 µM | [7] 31.1 µM

S=c1[nH]c2ccccc2s1
inactive: [1] | [3] | [4] | [5] | [6] | [7] | [8] | [9]

CC(=O)OCC(COC(C)=O)OC(C)=O
inactive: [1] | [10] | [3] | [4] | [5] | [6] | [7] | [8] | [9]

CCc1cc(C2=C(C(=O)O)N(c3ccccc3C(F)(F)F)S(=O)(=O)c3ccccc32)cc2c1OCO2
inactive: [1] | [3] | [4] | [5] | [6] | [8] | [9]
active: [7] 24.8 µM

CC(C)COC(=O)CCCCC(=O)OCC(C)C
inactive: [2] | [10] | [3] | [4] | [5] | [6] | [7] | [8] | [9]

Cn1cnc2c1c(=O)[nH]c(=O)n2C
inactive: [1] | [3] | [4] | [5] | [6] | [7] | [8] | [9]

CCCCC(CC)COC(=O)CCCCCCCC(=O)OCC(CC)CCCC (stereo not drawn)
inactive: [1] | [2] | [3] | [4] | [5] | [6] | [7] | [8] | [9]

Cc1ccc(C(C)(C)C)c(O)c1
active: [2] 23.3 µM | [3] 34.5 µM | [5] 34.7 µM
inactive: [1] | [4] | [6] | [7] | [8] | [9]

CN(C)C(=O)NC1(c2ccccc2)CCN(CC[C@@]2(c3ccc(F)c(F)c3)CN(C(=O)c3ccccc3)CCO2)CC1
inactive: [1] | [3] | [4] | [5] | [6] | [7] | [8] | [9]

CCCCC(CC)CO (stereo not drawn)
inactive: [1] | [2] | [3] | [4] | [5] | [6] | [7] | [8] | [9]

COC(=O)CCCC(=O)OC
inactive: [1] | [3] | [4] | [5] | [6] | [7] | [8] | [9]

CCCC[C@H]1CN(CC2CCOCC2)C(=O)OC12CCN(C1(C)CCN(C(=O)c3c(C)ncnc3C)CC1)CC2
inactive: [1] | [2] | [3] | [4] | [5] | [6] | [7] | [8] | [9]

COc1ccc(OC(F)(F)F)cc1CN[C@H]1CCCN[C@H]1c1ccccc1
inactive: [1] | [2] | [4] | [6] | [8] | [9]
active: [3] 9.58 µM | [5] 20 µM | [7] 32.8 µM

NC(=Nc1ccccc1)Nc1ccccc1
inactive: [1] | [2] | [3] | [4] | [5] | [6] | [7] | [8] | [9]

O=C(NS(=O)(=O)/C=C/c1cccs1)c1ccc(F)cc1Br
inactive: [1] | [10] | [3] | [4] | [5] | [6] | [7] | [8] | [9]

CC(C)NCC(O)c1ccc(O)c(O)c1 (stereo not drawn)
inactive: [2] | [3] | [4] | [5] | [6] | [7] | [8] | [9]

Cc1occc(=O)c1O
inactive: [3] | [4] | [5] | [6] | [7] | [8] | [9]

CCCCC(CC)COP(=O)(OCC(CC)CCCC)OCC(CC)CCCC (stereo not drawn)
active: [5] 18.2 µM | [6] 20 µM | [7] 20 µM | [8] 14 µM
inactive: [3] | [4] | [9]

CCCCCCCC(=O)OC
inactive: [2] | [10] | [3] | [4] | [5] | [6] | [7] | [8] | [9]
